Assay results published in PubChem BioAssay (NCI).
About 79,000 compounds went through this panel and 15% of them were active in at least one assay; those are over-represented in the sample as a whole. Activity calls are given as the source filed them. No stated cut-off is given here; in the data, active means growth inhibition above about 70%; inactive means the rest.

Test: NCI Yeast Anticancer Drug Screen. Data for the wt1 strain (AID 149);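 further: 0% = growth of vehicle-treated wt1 cultures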
Conditions: S. cerevisiae wt1 strain (SPY 50644) growth inhibition, active compounds read high
Protocol: Growth inhibition of yeast strains with defined genetic alterations is measured as a screen for potential anti-cancer activity. Selected strains with alterations in DNA damage repair or cell cycle control were exposed to compounds and growth inhibition was measured relative to vehicle treated controls. The strain used in this assay is wt1

Measured: growth inhibition

Cc1cc(Cl)ccc1NC(=O)/C(Cl)=C(/Cl)C(=O)O
inactive: at 1.2 µM 0% | at 3.7 µM -1% | at 11.0 µM 0% | at 33.0 µM 11%
active: at 100.0 µM 99%

O=C1NC(c2cccc(OCc3ccccc3)c2)Nc2ccccc21 (stereo not given)
inactive: at 1.2 µM -10% | at 3.7 µM -20% | at 11.0 µM -22% | at 33.0 µM -26% | at 100.0 µM -5%

CC(C)OC(=O)NNc1cccc(Cl)c1
active: at 33.0 µM 95% | at 100.0 µM 96%
inactive: at 1.2 µM 1% | at 3.7 µM 8% | at 11.0 µM 35%

O=C1C=C(Br)C(=O)c2ccccc21
active: at 11.0 µM 73% | at 33.0 µM 99% | at 100.0 µM 99%
inactive: at 1.2 µM 10% | at 3.7 µM 23%

C=CCNC1=C2C[C@@H](C)C[C@H](OC)[C@H](O)[C@@H](C)/C=C(\C)[C@H](OC(N)=O)[C@@H](OC)/C=C\C=C(/C)C(=O)NC(=CC1=O)C2=O
active: at 33.0 µM 95% | at 100.0 µM 96%
inactive: at 1.2 µM -26% | at 3.7 µM -53% | at 11.0 µM 41%

N#CC1OB(O)c2ccccc21 (stereo not given)
inactive: at 1.2 µM -5% | at 3.7 µM -4% | at 11.0 µM -5% | at 33.0 µM -4% | at 100.0 µM 0%

O=C1C[C@H]2[C@H](c3ccc(Br)cc3)[C@H]3C(=O)c4ccccc4NC(=O)[C@@H]3[C@@]2(O)c2ccccc2N1
inactive: at 1.2 µM 6% | at 3.7 µM 10% | at 11.0 µM 11% | at 33.0 µM 14% | at 100.0 µM 16%

O=[N+]([O-])c1ccc2nc(=S)[nH]n2c1
inactive: at 1.2 µM -3% | at 3.7 µM -2% | at 11.0 µM -7% | at 33.0 µM -8% | at 100.0 µM 41%
